# Screens deposited in PubChem BioAssay by several laboratories.
# Compounds with a hit are over-represented: about 3.7% of the library has one in this group of screens.
# BoNT-F LC inh = blocks Botulinum neurotoxin F light chain protease | Multiplex microsphere protease cleavage assay, flow cytometry | inhibition, % at 10 µM | 360,000 tested, 0.22% active | AID 588497; in the data active means inhibition above about 35%, passing the limit was not always enough; inconclusive means no clear call, values can overlap the other calls; further: plate controls were buffer without enzyme for full effect and enzyme alone for no effect
# Bead autofluor = flagged as autofluorescent in microsphere protease counterscreen | compound autofluorescence counterscreen, microsphere flow cytometry; hits give high values | fluorescence intensity (test concentration not listed) | 360,000 tested, 3.1% active | AID 624483; in the data active means fluorescence intensity above about 16000; inconclusive means no clear call, values can overlap the other calls
# Anthrax LF prot = anthrax lethal factor protease inhibition; P15917; multiplex microsphere protease cleavage assay, LF; inhibition, % at 10 µM; 360,000 tested, 0.12% active; further: plate controls were buffer without enzyme for full effect and enzyme alone for no effect
# BoNT A protease = BoNT A light chain protease inhibition; multiplex microsphere protease substrate cleavage, flow cytometry; inhibition, % at 10 µM; 360,000 tested, 0.17% active; further: plate controls were buffer without enzyme for full effect and enzyme alone for no effect
# MazF activator = MazEF (E. coli) toxin RNase activation; FAM/BHQ RNA-DNA oligo cleavage fluorescence, 5 h; activation, % at 20 µM; 350,000 tested, 0.32% active; AID 504720; in the data active means activation above about 50%
# Target sequence (P0AE70 whole entry, looked up): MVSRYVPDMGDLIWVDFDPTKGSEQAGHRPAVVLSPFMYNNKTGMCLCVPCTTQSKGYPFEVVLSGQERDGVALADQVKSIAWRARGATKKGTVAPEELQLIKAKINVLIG
# The depositor's hits bear a star; ? = inconclusive; . = no result given. Unless noted, no stated cut-off is given here; in the data, active means inhibition above about 30%; inconclusive means no clear call, values can overlap the other calls; inactive means below that.
SMILES,BoNT-F LC inh,Bead autofluor,Anthrax LF prot,BoNT A protease,MazF activator
Cc1nn(C)cc1C(=O)Nc1cc(Oc2ccc(Cl)cc2)cc([N+](=O)[O-])c1,4,9504,-1,0,-1
CCC(C)[C@H](N)c1nnc(SCC(=O)c2ccc(Cl)cc2)o1 (stereo partly specified),1,19418*,0,5,-3
O=[N+]([O-])c1ccc(Nc2ccccc2O)c2nonc12,?,4052,6,3,232*
Cc1ccc(S(=O)(=O)NC(=O)CSc2nc3ccccc3s2)cc1,-2,16909*,-1,-1,2
CC(C)[C@H](NC(=O)c1ccccc1)C(=O)NC1=NCCS1,-3,3427,-3,0,7
Cc1cc(C)cc(N2C(=O)NC(=O)/C(=C\c3cc(C)n(C)c3C)C2=O)c1,1,2577,2,0,92*
C=CCSc1nc2c(cc1C#N)CCC2,7,21788*,-6,?,1
O=C(COc1ccccc1F)Nc1nnc(-c2ccncc2)s1,-2,5917,-2,1,-15
CCOC(=O)N1CCC(NC(=O)CSc2cc(=O)n(CC)c3ccccc23)CC1,3,21138*,4,3,-11
Cc1ccc(NC(=O)c2ccc(NCCCN3CCOCC3)c([N+](=O)[O-])c2)cc1Cl,-4,2363,0,0,-2
CCOC(=O)c1ccc(NC(=O)CSc2ccc(-c3ccncc3)nn2)cc1,-2,4200,4,1,7
CCOC(=O)/C(C(N)=NCCO)=C(/O)c1ccccc1,-1,17067*,-4,-1,8
CC1(C(=O)NS(=O)(=O)C2CC2)CCCN(C(=O)c2ccccc2OC(F)(F)F)C1 (stereo unspecified),0,3829,2,0,.
Clc1ccc(OCc2nnc(-c3ccccc3Br)o2)cc1,0,16365*,-6,0,-7
Cc1ccc(S(=O)(=O)N2CCN(C(=O)c3cc(S(=O)(=O)N(C)C)ccc3N3CCCC3)CC2)cc1,5,5551,0,2,3
COc1cc2c(cc1NC(=O)COc1ccccc1OC)oc1ccccc12,0,20273*,-1,1,-4
Cc1ccc(NC(=O)CN2C(=O)S/C(=C/c3ccc(-c4cc(C(=O)O)ccc4C)o3)C2=O)cc1C,-1,16807*,-4,0,75*
CNC(=O)ON(C(=O)NC)C1N(C)C(=S)SC1(C)C (stereo unspecified),6,10829,1,-1,0
COc1ccc(S(=O)(=O)NCc2ccc(F)cc2)cc1OC,-7,5364,7,-2,1
O=C(Nc1cccc(O)c1)c1ccc(Br)cc1,4,21990*,-7,3,3
O=C(NC1CCCCC1)C(c1ccc(F)cc1)N(Cc1ccco1)C(=O)Cn1nnc2ccccc21 (stereo unspecified),4,18842*,0,2,8
Cc1cc(N2CCN(c3cccc(C(F)(F)F)c3)CC2)n2ncnc2n1,-33,4978,-2,0,4
COCCn1c(Cc2ccccc2)nnc1SCC(=O)N1CCOCC1,6,4477,-4,0,6
CCCCCNC(=O)CCCCn1c(=O)[nH]c2cc(OCC)c(OCC)cc2c1=O,-8,4282,1,-1,-1
CN1C/C(=C\c2ccc(N3CCOCC3)cc2)C(=O)/C(=C/c2ccc(N3CCOCC3)cc2)C1,7,9043,33*,34*,57*
SMILES,BoNT-F LC inh,Bead autofluor,Anthrax LF prot,BoNT A protease,MazF activator
CC(C)C(=O)Nc1ccc2oc(-c3cc(F)c(F)cc3Cl)nc2c1,0,24150*,1,-1,17
O=C(NCc1ccccc1Cl)C1CCC(=O)N(CCCN2CCCC2=O)C1 (stereo unspecified),-1,6284,-4,0,5
COc1ccc(NC(=O)Cc2c(Cl)cccc2Cl)cn1,-2,4486,-1,-1,-4
COc1ccc(C(=O)c2nc3c(n2O)CCCCC3)cc1,11,2344,2,0,-1
CCOC(=O)N1CCN(C(=O)CN(c2ccc(OCC)cc2)S(C)(=O)=O)CC1,2,22023*,-1,1,6
COCCN(CC(=O)Nc1cccc(C)c1C)C(=O)c1ccc(-n2cccn2)cc1,-1,4096,0,0,5
Cn1nc(C(F)(F)F)c2cc(C(=O)Nc3ccc(C(F)(F)F)cc3)sc21,-1,4607,-2,1,3
